Results on seven compounds are retold here after PubChem BioAssay (Tox21).

Where “and” joins values, the source holds several entries; their conditions need not be identical. Identical values can stand only once. Records with an inconclusive call do not appear. Some structures have more than one record in an assay (separate samples or runs), and their calls can disagree. Calls of active or inactive are those of the source. Unless noted, calls follow the shape of the dose curve; as a rule, active = well fitted curve in the direction sought with a large enough effect in the repeat runs; inconclusive = weak or mixed curves; inactive = no such curve, though single readings can be large; an effect the other way counts as inactive or inconclusive.

The nature of test [1]: qHTS assay to identify small molecule antagonists of the sonic hedgehog signaling (Shh) pathway (AID 1259369; calls by dose curve; also: nearly all actives have a fitted effect of over 45% in size; also: potency is read from the fitted curve at half-maximal effect). The essentials:
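Conditioned medium drives Shh signalling in 3T3Gli1-Luc cells; compounds in DMSO co-applied, 24hr at 37 C, then luciferase luminescence.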
On the technique in general: In qHTS, concentration-response curves come from the screen itself.

For test [2], the target named is Estrogen receptor beta (Homo sapiens) (UniProt Q92731). Briefly: qHTS assay to identify small molecule agonists of the estrogen receptor beta (ER-beta) signaling pathway (AID 1259377; active = well fitted activation curve with a large enough effect in the signal ratio in the repeat runs, not every such curve was filed as active; the % refers to the signal ratio). The essentials: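 qHTS in ER-beta-UAS-bla HEK293T cells: 6 hr settling, then 16 hr compound at 37C, then LiveBLAzer substrate 2 h at RT before fluorescence reading.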
For test [3] the target is unchanged. Briefly: qHTS assay to identify small molecule antagonists of the estrogen receptor beta (ER-beta) signaling pathway (AID 1259378; active = well fitted inhibition curve with a large enough effect in the signal ratio in the repeat runs, not every such curve was filed as active; the % refers to the signal ratio; also: potency is read from the fitted curve at half-maximal effect). An outline of the steps:
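ER-beta-UAS-bla HEK293T (GripTite) cells in 2% charcoal-stripped FBS medium were preincubated 6 hr at 37C, dosed with compound, then stimulated with 1 nM E2 (final) for 16 hr; beta-lactamase reporter read by B/G FRET fluorescence after 2 hr substrate loading.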

Test [4] can be described thus: qHTS assay to identify small molecule agonists of the androgen receptor (AR) signaling pathway in the presence of an antagonist - cell viability counter screen (AID 1259379). Also: nearly all actives have a fitted effect of over 25% in size. Also: potency is read from the fitted curve at half-maximal effect. An outline of the steps: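 A CellTiter-Fluor read-out measured viability of MDA-kb2 reporter cells (MMTV promoter with AR and GR response elements). Treatment: nilutamide 3.0uM final with compounds at 15 concentrations, 16 hr, 37C, 0% CO2.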

The nature of test [5]: qHTS assay to identify small molecule agonists of the estrogen receptor beta (ER-beta) signaling pathway - cell viability counter screen (AID 1259380). Also: nearly all actives have a fitted effect of over 30% in size. The essentials:
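Cells used were ER-beta-UAS-bla HEK293T in medium with 2% charcoal-stripped FBS. They were treated for 16 hr at 37C. Viability came from CellTiter-Glo luminescence.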

A short description of test [6]: qHTS assay to identify small molecule antagonists of the estrogen receptor beta (ER-beta) signaling pathway - cell viability counter screen (AID 1259382). Also: series mostly up to about 92 µM; nearly all actives have a fitted effect of over 55% in size. The essentials: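 Agonist-stimulated (1nM E2) ER-beta-UAS-bla HEK293T cells are incubated with library compounds for 16 hr at 37C. Cell viability is then assessed in the reporter-assay wells by adding CellTiter-Glo and reading luminescence after 30 min.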

The target of test [7] is Estrogen receptor (Homo sapiens) (UniProt P03372). Kind of test: qHTS assay to identify small molecule agonists of the estrogen receptor alpha (ER-alpha) signaling pathway in the presence of an antagonist (AID 1259383; calls by dose curve; also: top concentration of the series differs between compounds; nearly all actives have a fitted effect of over 15% in size). The essentials: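 Using VM7Luc4E2 cells seeded 24hr before treatment, antagonist ICI-182,780 (10.0nM final) was added, followed by compounds at 15 concentrations. Plates incubated 22hr; ONE-Glo luminescence quantified reporter activity.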

Test [8] is described as follows: qHTS assay to identify small molecule agonists or antagonists of the thyroid stimulating hormone receptor (TSHR) signaling pathway - wild type cell line counter screen (AID 1259384; calls by dose curve). The essentials:
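Wild-type HEK293 cells were plated 18 h at 37 C/5% CO2, pin-dosed with compound plus Ro20-1724 medium, held 30 min at room temperature, then given cAMP-d2 and anti-cAMP-cryptate; fluorescence was read after 1 h. Fifteen concentrations, triplicate.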

Test [9] addresses Thyrotropin receptor (Homo sapiens) (UniProt P16473). Kind of test: qHTS assay to identify small molecule antagonists of the thyroid stimulating hormone receptor (TSHR) signaling pathway (AID 1259385; calls by dose curve; also: nearly all actives have a fitted effect of over 20% in size). The essentials: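 TSHR-HEK293 cells were plated and held 18 h at 37C/5% CO2, then given compound plus Ro20-1724 and stimulated with TSH at 1.5 ng/mL final. After 30 min at room temperature, cAMP was detected with cAMP-d2/anti-cAMP-cryptate (1 h) by fluorescence.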

Test [10] can be described thus: qHTS assay to identify small molecule agonists of the estrogen receptor alpha (ER-alpha) signaling pathway in the presence of an antagonist - cell viability counter screen (AID 1259386).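 Also: cells exposed to compounds for 22 h at 37 °C before the viability read; nearly all actives have a fitted effect of over 30% in size.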 Also: potency is read from the fitted curve at half-maximal effect. The essentials:
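ICI-182,780 at 10.0nM final accompanies the compound titration (15 concentrations, 22hr, 37C) on VM7Luc4E2 cells. The CellTiter-Fluor fluorescence readout runs in the same wells as the luciferase assay.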

Test [11] has as its target Progesterone receptor (Homo sapiens) (UniProt P06401). Kind of test: qHTS assay to identify small molecule agonists of the progesterone receptor (PR) signaling pathway (AID 1346784; calls by dose curve; also: nearly all actives have a fitted effect of over 30% in size). An outline of the steps:
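Fluorescence from LiveBLAzer B/G FRET substrate cleavage (2 hr, RT) reported PR activation in PR-UAS-bla HEK 293T cells treated 16 hr at 37C/5% CO2 with compounds; medium contained 2% charcoal-stripped FBS.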

For test [12] the target is unchanged. Kind of test: qHTS assay to identify small molecule antagonists of the progesterone receptor (PR) signaling pathway (AID 1346795; active = well fitted inhibition curve with a large enough effect in the signal ratio in the repeat runs, not every such curve was filed as active; the % refers to the signal ratio; also: potency is read from the fitted curve at half-maximal effect). The essentials: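 Fluorescence intensity measured 2 hr after adding beta-lactamase FRET substrate to PR-UAS-bla HEK293T cells that had been co-treated 16 hr with compound and 1 nM R5020 (final concentration) in 2% charcoal-stripped FBS.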

A short description of test [13]: qHTS assay to identify small molecule antagonists of the progesterone receptor (PR) signaling pathway - cell viability counter screen (AID 1346798). Also: series mostly up to about 92 µM; nearly all actives have a fitted effect of over 50% in size. An outline of the steps:
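CellTiter-Glo luminescence; PR-UAS-bla HEK293T, 3,000 cells/well; compound + R5020, 16 hr, 37C/5% CO2; 30 min RT before read.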

Test [14] can be described thus: qHTS assay to identify small molecule agonists of the progesterone receptor (PR) signaling pathway - cell viability counter screen (AID 1346799; calls by dose curve; also: nearly all actives have a fitted effect of over 45% in size). The essentials:
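In parallel with the beta-lactamase readout, cytotoxicity toward PR-UAS-bla HEK293T cells was measured by CellTiter-Glo luminescence following 16 hr compound incubation in 2% charcoal-stripped FBS medium.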

A short description of test [15]: qHTS assay to identify small molecule antagonists of the TGF-beta/Smad signaling pathway - cell viability counter screen (AID 1346824). Also: nearly all actives have a fitted effect of over 50% in size. An outline of the steps: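 SBE-bla HEK 293T cells were plated overnight at 37 C, then given compounds in DMSO plus TGF-beta1 (added as 0.25 ng/mL solution) for 5 hr. After the bla read, CellTiter-Glo was added to the same wells and luminescence read after 30 min at room temperature.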

A short description of test [16]: qHTS assay to identify small molecule agonists of the TGF-beta/Smad signaling pathway - cell viability counter screen (AID 1346829). Also: top concentration of the series differs between compounds; nearly all actives have a fitted effect of over 45% in size. An outline of the steps: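 In parallel with the Smad reporter read, viability of HEK 293T cells stably carrying SBE-bla is quantified by ATP luminescence following 5 hr compound treatment.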
Test [17] in a line: qHTS assay to identify small molecule agonists of the TGF-beta/Smad signaling pathway (AID 1346859; active = well fitted activation curve with a large enough effect in the signal ratio in the repeat runs, not every such curve was filed as active; the % refers to the signal ratio; also: series mostly up to about 77 µM). The essentials:
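After overnight seeding, SBE-bla HEK 293T cells are dosed with compounds in DMSO and kept 5 hr at 37 C, 5% CO2. LiveBLAzer-type FRET substrate is then applied for 2 hr at room temperature.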

Test [18] addresses Thyrotropin-releasing hormone receptor (Homo sapiens) (UniProt P34981). Briefly: qHTS assay to identify small molecule antagonists of the thyrotropin-releasing hormone receptor (TRHR) signaling pathway (AID 1346877; active = well fitted inhibition curve with a large enough effect in the repeat runs, not every such curve was filed as active; also: series mostly up to about 51 µM). The essentials: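 Screening used HEK293 cells engineered with TRHR, with a brief 5 min room-temperature compound exposure preceding addition of TRH to 1 nM. The read-out was kinetic calcium-dye fluorescence, concentration-response from 15 doses in triplicate.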

For test [19] the target is unchanged. Kind of test: qHTS assay to identify small molecule agonists of the thyrotropin-releasing hormone receptor (TRHR) signaling pathway (AID 1346891; calls by dose curve;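 also: HEK293 cells expressing TRHR with calcium dye readout; series mostly up to about 58 µM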). The essentials: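 Compounds were tested as agonists at 15 concentrations, in triplicate, on TRHR-Hek293 cells; calcium-sensitive dye fluorescence was recorded for 3 min following addition.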
Test [20] concerns the target Androgen receptor (Homo sapiens) (UniProt P10275). Kind of test: qHTS assay to identify small molecule agonists of the androgen receptor (AR) signaling pathway in the presence of an antagonist (AID 1259381; calls by dose curve; also: nearly all actives have a fitted effect of over 15% in size). The essentials: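 Using human MDA-kb2 cells with an MMTV promoter–luciferase construct (AR and GR response elements), agonist activity is scored under 3.0uM nilutamide (final) co-treatment; 16hr incubation, 37C, luminescence readout via ONE-Glo.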

Progesterone receptor (Homo sapiens), sequence (P06401 whole entry, looked up): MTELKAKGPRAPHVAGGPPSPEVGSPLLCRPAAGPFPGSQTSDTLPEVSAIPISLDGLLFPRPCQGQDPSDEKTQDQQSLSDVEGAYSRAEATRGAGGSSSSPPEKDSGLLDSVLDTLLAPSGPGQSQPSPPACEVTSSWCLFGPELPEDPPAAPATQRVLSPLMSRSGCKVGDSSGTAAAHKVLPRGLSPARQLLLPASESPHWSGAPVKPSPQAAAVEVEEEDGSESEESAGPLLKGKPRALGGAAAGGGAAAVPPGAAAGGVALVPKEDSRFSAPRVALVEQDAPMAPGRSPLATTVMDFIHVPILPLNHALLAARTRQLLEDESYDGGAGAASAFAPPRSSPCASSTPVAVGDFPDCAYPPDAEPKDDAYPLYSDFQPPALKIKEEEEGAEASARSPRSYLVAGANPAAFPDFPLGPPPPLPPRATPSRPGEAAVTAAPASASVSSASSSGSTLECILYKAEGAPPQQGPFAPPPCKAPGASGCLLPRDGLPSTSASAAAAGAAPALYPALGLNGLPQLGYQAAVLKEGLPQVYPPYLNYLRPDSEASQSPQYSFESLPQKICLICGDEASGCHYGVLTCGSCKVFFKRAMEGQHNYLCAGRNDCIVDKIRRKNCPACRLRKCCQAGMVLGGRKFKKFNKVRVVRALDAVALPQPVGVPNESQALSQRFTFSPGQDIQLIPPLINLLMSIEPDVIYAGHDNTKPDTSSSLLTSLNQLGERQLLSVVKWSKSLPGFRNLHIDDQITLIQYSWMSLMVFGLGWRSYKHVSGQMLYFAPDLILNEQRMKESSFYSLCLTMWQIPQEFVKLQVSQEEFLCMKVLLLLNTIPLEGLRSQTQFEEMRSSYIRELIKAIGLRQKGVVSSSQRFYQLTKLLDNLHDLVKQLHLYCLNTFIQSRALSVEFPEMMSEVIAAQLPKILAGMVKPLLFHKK
Estrogen receptor beta (Homo sapiens), sequence (Q92731 whole entry, looked up): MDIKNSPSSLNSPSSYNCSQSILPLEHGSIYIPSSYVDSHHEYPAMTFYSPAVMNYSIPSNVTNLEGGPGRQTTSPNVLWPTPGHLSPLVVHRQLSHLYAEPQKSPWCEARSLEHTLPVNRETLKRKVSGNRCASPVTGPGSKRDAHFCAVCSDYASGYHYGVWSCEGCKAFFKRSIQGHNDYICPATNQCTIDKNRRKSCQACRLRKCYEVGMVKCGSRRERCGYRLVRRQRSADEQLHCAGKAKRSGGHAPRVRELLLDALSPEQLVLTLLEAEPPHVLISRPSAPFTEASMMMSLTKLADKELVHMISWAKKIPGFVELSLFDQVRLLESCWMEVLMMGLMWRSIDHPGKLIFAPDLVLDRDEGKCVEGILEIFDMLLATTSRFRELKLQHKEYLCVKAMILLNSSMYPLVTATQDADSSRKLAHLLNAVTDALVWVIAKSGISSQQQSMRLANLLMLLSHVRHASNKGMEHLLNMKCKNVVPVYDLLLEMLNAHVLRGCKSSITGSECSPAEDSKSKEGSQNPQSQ
Estrogen receptor (Homo sapiens), sequence (P03372 whole entry, looked up): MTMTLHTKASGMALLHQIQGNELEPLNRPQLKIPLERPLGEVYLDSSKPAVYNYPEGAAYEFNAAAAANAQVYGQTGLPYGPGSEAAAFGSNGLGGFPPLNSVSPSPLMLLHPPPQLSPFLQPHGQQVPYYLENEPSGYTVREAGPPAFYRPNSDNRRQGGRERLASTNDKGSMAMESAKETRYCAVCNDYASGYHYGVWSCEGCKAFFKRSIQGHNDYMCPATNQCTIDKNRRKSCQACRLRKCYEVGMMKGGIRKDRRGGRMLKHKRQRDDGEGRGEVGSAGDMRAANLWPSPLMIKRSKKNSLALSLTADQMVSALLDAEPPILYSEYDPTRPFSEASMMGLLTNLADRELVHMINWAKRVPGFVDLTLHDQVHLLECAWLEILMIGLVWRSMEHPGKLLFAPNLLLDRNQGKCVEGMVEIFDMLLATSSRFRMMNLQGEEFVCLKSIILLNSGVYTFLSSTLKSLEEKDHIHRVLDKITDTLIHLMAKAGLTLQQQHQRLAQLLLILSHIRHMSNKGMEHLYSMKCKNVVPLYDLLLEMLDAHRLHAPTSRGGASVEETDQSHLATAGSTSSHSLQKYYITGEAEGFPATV
Thyrotropin-releasing hormone receptor (Homo sapiens), sequence (P34981 whole entry, looked up): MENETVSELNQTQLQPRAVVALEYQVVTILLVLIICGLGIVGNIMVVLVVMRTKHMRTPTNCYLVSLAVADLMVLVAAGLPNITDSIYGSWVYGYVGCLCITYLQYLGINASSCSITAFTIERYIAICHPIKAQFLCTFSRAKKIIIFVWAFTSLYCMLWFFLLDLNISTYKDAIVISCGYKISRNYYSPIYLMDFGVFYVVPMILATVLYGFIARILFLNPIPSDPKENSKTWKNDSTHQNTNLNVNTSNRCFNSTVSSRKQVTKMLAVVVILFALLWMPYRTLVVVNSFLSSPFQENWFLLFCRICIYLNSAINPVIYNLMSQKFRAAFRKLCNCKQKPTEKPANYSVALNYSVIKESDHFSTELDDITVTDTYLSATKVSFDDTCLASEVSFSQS
Androgen receptor (Homo sapiens), sequence (P10275 whole entry, looked up): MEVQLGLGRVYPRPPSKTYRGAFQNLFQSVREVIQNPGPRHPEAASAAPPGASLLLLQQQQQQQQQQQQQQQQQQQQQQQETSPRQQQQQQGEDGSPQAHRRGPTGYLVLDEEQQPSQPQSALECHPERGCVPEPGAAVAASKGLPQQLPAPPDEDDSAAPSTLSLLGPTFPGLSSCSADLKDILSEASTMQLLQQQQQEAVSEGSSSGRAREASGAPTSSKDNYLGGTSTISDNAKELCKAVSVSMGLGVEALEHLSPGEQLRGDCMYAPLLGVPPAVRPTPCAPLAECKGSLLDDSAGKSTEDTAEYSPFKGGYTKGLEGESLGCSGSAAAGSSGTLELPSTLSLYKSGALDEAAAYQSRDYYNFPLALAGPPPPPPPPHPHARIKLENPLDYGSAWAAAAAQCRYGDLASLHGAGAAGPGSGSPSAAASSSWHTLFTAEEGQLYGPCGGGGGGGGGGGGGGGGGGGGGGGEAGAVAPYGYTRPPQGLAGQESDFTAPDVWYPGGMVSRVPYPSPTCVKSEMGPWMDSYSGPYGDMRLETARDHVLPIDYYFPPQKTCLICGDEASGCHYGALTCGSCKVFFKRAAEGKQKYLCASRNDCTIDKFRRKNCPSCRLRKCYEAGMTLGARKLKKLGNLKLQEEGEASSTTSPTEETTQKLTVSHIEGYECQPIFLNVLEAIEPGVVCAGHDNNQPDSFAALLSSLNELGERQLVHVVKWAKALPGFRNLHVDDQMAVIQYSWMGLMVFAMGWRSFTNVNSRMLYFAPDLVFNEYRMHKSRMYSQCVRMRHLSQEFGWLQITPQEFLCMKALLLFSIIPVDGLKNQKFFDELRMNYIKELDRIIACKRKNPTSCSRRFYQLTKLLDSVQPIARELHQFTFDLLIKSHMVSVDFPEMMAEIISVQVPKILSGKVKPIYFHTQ
Thyrotropin receptor (Homo sapiens), sequence (P16473 whole entry, looked up): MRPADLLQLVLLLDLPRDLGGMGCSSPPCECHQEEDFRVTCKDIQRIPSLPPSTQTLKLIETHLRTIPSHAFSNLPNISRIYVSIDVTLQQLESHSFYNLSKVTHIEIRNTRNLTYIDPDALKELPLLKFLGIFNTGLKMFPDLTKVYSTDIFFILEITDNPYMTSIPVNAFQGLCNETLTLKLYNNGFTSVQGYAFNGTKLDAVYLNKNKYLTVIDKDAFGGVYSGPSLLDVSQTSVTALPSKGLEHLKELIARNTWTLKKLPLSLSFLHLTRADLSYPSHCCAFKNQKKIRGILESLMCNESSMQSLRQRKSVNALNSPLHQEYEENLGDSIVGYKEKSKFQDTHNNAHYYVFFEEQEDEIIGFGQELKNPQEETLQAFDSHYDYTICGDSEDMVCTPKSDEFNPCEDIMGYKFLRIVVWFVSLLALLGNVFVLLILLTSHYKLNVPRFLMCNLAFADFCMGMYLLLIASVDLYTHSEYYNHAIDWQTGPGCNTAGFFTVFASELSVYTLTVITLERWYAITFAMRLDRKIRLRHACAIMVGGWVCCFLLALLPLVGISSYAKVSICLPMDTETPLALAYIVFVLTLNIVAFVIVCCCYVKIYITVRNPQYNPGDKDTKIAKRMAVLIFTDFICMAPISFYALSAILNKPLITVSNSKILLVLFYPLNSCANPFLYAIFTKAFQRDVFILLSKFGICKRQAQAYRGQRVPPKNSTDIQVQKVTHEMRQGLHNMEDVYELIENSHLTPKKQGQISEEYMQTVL

With `CC(=O)Nc1ccc(C(=O)O)cc1`, the Potency result in test [1], in test [2], in test [3], in test [4], in test [5] and in test [6] was “inactive” throughout. Also, the Potency result in test [7], in [10], in test [11], in test [12], in test [13] and in test [14] was “inactive” in each case. For the same compound, the Potency result in test [15], in test [16] and in test [19] was “inactive” throughout. In addition, the call in test [8], in test [9], in test [17] and in [18] was inactive.

In the case of `Oc1ccc(OCc2ccccc2)cc1`, the Potency entry in test [1], in test [2], in [3], in [4], in test [5] and in test [20] was “inactive” each time. Further, the Potency entry in test [6], in test [10], in [11], in [13], in [14] and in test [15] was “inactive” throughout. Besides, the Potency entry in test [16] and in test [19] was “inactive” throughout. Also, the result in test [8], in test [17] and in [18] was inactive. The Potency in [12] is 18.9 µM (active).

Take `CC1=C(/C=C/C(C)=C/C=C/C(C)=C/CO)C(C)(C)CCC1`: the Potency is 15.5 µM (active) in [1]; “inactive and 64.4 µM (active)” in test [3]. For the same compound, the Potency entry in test [2], in test [4], in [5], in test [6], in test [7] and in test [10] was “inactive” in each case. The Potency result in [11], in test [12], in [13], in [14], in test [15] and in test [16] was “inactive” each time. Moreover, in [19], the Potency entry is “inactive”. Further, the compound was called inactive in test [8], in test [9], in test [17] and in test [18].

For `Nc1c(S(=O)(=O)O)cc(Br)c2c1C(=O)c1ccccc1C2=O`, the Potency result in test [1], in test [2], in [3], in test [5], in [6] and in [11] was “inactive” throughout. In addition, the Potency entry in test [12], in test [13], in [14], in test [15] and in [16] was “inactive” in each case. In addition, the values for the Potency in test [4] and in test [10] were 27.3 µM (active) and 30.6 µM (active), respectively. Further, the outcome in test [8], in [9], in [17] and in test [18] was inactive.

Consider `CCCCC(CC)COC(=O)/C=C\C(=O)OCC(CC)CCCC` (configuration not stated), for which the Potency entry in [1], in [2], in [3], in test [4], in [5] and in [20] was “inactive” in each case. Further, the Potency result in test [6], in test [10], in test [11], in [12], in [13] and in test [14] was “inactive” throughout. For the same compound, the Potency entry in test [15], in test [16] and in test [19] was “inactive” each time. The call in [8], in [17] and in test [18] was inactive.

Take `NCCc1ccc(O)c(O)c1`: the Potency in test [1] is 0.866 µM (active); in test [4], 54.6 µM (active) and inactive; in test [10] it was 27.4 µM (active) and inactive. For the same compound, the Potency result in [2], in [3], in [5], in test [6], in test [7] and in test [11] was “inactive” each time. Besides, the Potency entry in test [12], in [13], in test [14], in test [16] and in test [19] was “inactive” each time. Further, the compound was called inactive in test [17] and in test [18].

With `CCc1ccc(O)cc1`, the Potency result in test [1], in [2], in [3], in test [4], in test [5] and in test [20] was “inactive” each time. For the same compound, the Potency result in test [6], in test [10], in test [11], in test [13], in test [14] and in test [15] was “inactive” each time. The Potency result in test [16] is “inactive”. Also, the result in [8] and in test [17] was inactive.
